Assay outcomes from PubChem BioAssay.
D2 PAM-1 – D2 dopamine receptor (human) potentiation; P14416; HEK293 T-REx D2, calcium flux, EC20 dopamine potentiation; potentiation, % at 10 µM; 340,000 compounds, 0.34% hits;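 active = potentiation over 3 SD above the plate norm, cut at about 30% in these data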
Target sequence (P14416 whole entry, looked up): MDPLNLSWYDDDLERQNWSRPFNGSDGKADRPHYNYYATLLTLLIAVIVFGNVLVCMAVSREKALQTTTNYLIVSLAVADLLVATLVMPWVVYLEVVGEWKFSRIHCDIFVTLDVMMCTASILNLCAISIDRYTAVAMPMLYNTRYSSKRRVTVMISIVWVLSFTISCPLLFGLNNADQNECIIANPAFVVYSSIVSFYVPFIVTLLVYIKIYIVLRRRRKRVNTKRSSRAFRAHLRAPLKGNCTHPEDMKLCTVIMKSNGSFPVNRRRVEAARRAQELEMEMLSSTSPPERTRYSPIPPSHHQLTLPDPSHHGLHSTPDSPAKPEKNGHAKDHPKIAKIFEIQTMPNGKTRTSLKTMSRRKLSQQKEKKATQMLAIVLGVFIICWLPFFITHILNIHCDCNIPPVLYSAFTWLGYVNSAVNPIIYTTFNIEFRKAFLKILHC
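Calcium flux readout, no-wash dye, 1 read/s. Inducible HEK293 Trex D2 line, overnight 30 C. Compound alone 180 s (agonist flags), then EC20 dopamine, another 180 s to score potentiation.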
D2 antag – D2 dopamine receptor (human) antagonism; P14416; inhibition, % at 10 µM; HEK293 TREx D2 cells, calcium flux, dopamine EC80; AID 485344; 340,000 compounds, 2% hits; in the data active = inhibition above about 30%; inactive = below that, where a call was filed
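Compounds are added to dye-loaded, induced HEK293 T-REx cells coupled to calcium release via D2; after a 3 min kinetic read an EC80 dopamine stimulus is given and fluorescence is recorded for 3 more min.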
D2 ag-1 – agonists of human D2 dopamine receptor. P14416. HEK293 T-REx D2 cells, calcium flux agonist mode. activation, % at 2 µM. 340,000 compounds, 0.53% hits. AID 485358;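 active = activation over 3 SD above normal in the single-dose calcium agonist read, cut at about 30% in these data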
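Calcium-flux readout, 1 cycle/sec over 180 s following compound pin transfer, in inducible HEK293 Trex D2 cells (force-coupled); dopamine controls included. Positive calcium responses during this window marked compounds as potential agonists.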
D2 PAM-2 – human D2 receptor positive allosteric modulation | P14416 | DiscoveRx D2 beta-arrestin cells, luminescence, 90 min; 100% = 57 uM dopamine signal | potentiation, % (no concentration beside the values) | 360,000 compounds, 0.23% hits | AID 624464; in the data active = potentiation above about 50%; inconclusive = mostly about 30% to 49%
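D2 cells co-treated with compound plus 50 nM dopamine (EC20) for 90 min at 37 deg C to detect potentiation. Beta-arrestin recruitment was read as enzyme-fragment luminescence after 1 h at ambient temperature. Full response was set by 57 uM dopamine.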
D2 ag-2 – activates the human D2 dopamine receptor; P14416; DiscoveRx PathHunter D2 beta-arrestin, luminescence, 90 min; 100% = 57 uM dopamine signal; activation, % (test concentration not listed); 360,000 compounds, 0.084% hits; AID 624465; in the data active = activation above about 40%; inconclusive = between about 15% and that limit
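Agonist mode: compounds alone added to overnight-plated D2 PathHunter cells for 90 min at 37 C, with 57 uM final dopamine (EC100) defining full response. Beta-arrestin recruitment detected by chemiluminescent reagent, read after 1 h at ambient temperature.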
D3 arrestin ag – D3 receptor agonism confirmed, beta-arrestin readout | AID 720506 | Potency, µM (highest dose often 76.9 µM), usual class: activators | DiscoveRx D3 beta-arrestin cells, luminescence, 90 min | shares compounds with D2 ag-1 | 2,300 compounds, 4% hits; also: nearly all actives have a fitted effect of over 70% in size
D2 ag-3 – D2 receptor agonism, beta-arrestin counterscreen | AID 720507 | DiscoveRx PathHunter D2 beta-arrestin, luminescence, 90 min; response scale: percent relative to full dopamine signal | Potency, µM (series often up to 76.9 µM), hits mostly activators | 2,300 compounds, 5.9% hits | shares compounds with D2 ag-1; also: nearly all actives have a fitted effect of over 70% in size
Hits are given with their value; – = inactive; ? = inconclusive; · = no result shown. Only some compounds are listed: those with a hit (about 2.4% of all), similar ones and a draw of the others. Unless noted, calls follow the shape of the dose curve; as a rule, active = well fitted activation curve with a large enough effect; inconclusive = small, poorly fitted or top-dose-only effect; inactive = flat fitted curve, though single readings scatter.

SMILES	D2 PAM-1	D2 antag	D2 ag-1	D2 PAM-2	D2 ag-2	D3 arrestin ag	D2 ag-3
Cc1onc(-c2ccc(Br)cc2)c1C(=O)Nc1ccc(Br)cc1F	–	·	–	·	·	·	·
O=C(NCc1ccccc1)c1nc[nH]c1C(=O)N1CCc2ccccc2C1	·	·	·	–	–	·	·
C=CCN=c1scc(-c2ccco2)n1/N=C/c1ccc(O)c(O)c1O	–	88	74	101	90	40µM	35µM
Cc1onc(-c2ccccc2)c1C(=O)NNC(=O)c1ccccc1O	–	–	–	–	–	·	·
O=C(CCc1nc2ccccc2c(=O)[nH]1)N1CCN(C/C=C/c2ccccc2)CC1	–	–	–	–	–	–	?
CCOC(=O)N1CCN(Cc2ccc3ccccc3c2)CC1	–	–	34	–	–	–	–
Cc1ccc(S(=O)(=O)N(C)Cc2nc(-c3ccccn3)no2)cc1	–	–	–	–	–	·	·
OC(COCc1ccccc1)CN1CCN(c2ccccc2)CC1 (stereo not given)	–	86	86	–	–	?	?
COC(=O)C1=C(C(=O)c2ccc(C)cc2)C(c2ccc(O)c(OC)c2)n2nnnc2N1 (stereo not given)	–	–	–	–	–	·	·
CCN1CCc2nc(N)sc2C1	–	35	68	–	–	–	–
COc1ccc(S(=O)(=O)N(Cc2cccnc2)Cc2cc3ccccc3[nH]c2=O)cc1	–	–	–	–	–	·	·
Cc1cccc(C)c1NC(=O)CN1CCN(C(=O)CN2C(=O)NC3(CCCCC3C)C2=O)CC1 (stereo not given)	–	–	40	–	–	–	–
COc1cccc(-n2c(-c3cccc(F)c3)nc3c(cnn3-c3ccc(C)cc3)c2=O)c1	–	·	–	·	·	·	·
CCOC(=O)Cc1csc(NC(=O)CN2CCN(c3ccccc3)CC2)n1	–	–	–	–	–	–	–
Clc1cccc(OCCN2CCCC2)c1	–	–	–	–	–	·	·
CCCOc1ccc(-c2cccc(NS(=O)(=O)c3cc(OC)ccc3OC)c2)nn1	–	·	–	·	·	·	·
COc1ccc(CN2CCN(C(=O)c3ccco3)CC2)cc1OC	–	60	86	?	84	?	16µM
COc1ccc(CN2CCN(c3ncccn3)CC2)c(C)c1C	–	93.4	87.6	–	47.1	?	2.24µM
COc1ccc([C@H]2CC(=O)C=C(c3ccc(O)cc3)C2)cc1OC	–	–	–	–	–	–	–
Cc1ccc2onc(CC(=O)N3CCN(c4cccc(C)c4C)CC3)c2c1	–	·	–	·	·	·	·
CCOC(=O)c1ccccc1NC(=O)Cn1c(=O)n(-c2ccc(CC)cc2)c(=O)c2c(C)c(C(=O)N(C)C)sc21	–	·	–	·	·	·	·
CCc1ccc(/C=N/NC(=O)c2nnn(-c3nonc3N)c2C(C)C)cc1	–	–	–	–	–	–	–
COc1ccc(CCNC(=O)CSC2=NS(=O)(=O)c3ccccc3N2)cc1OC	–	–	–	–	–	·	·
Cc1ccc(-n2nc3c(=O)n(CC(=O)NCc4ccccn4)nc(C)c3c2C)cc1	–	–	51.7	–	–	–	–
Cn1nnc2cc(C(=O)N3CCCCCC3)ccc21	–	–	–	–	–	·	·
SMILES	D2 PAM-1	D2 antag	D2 ag-1	D2 PAM-2	D2 ag-2	D3 arrestin ag	D2 ag-3
O=C(NC(=S)N1CCN(C/C=C/c2ccccc2)CC1)c1ccco1	–	–	48.0	–	–	–	–
Cc1cccc(C(=O)O/N=C(\N)c2cccc([N+](=O)[O-])c2)c1	–	–	–	–	–	·	·
O=C(O)CCc1nc2ccccc2c(=O)[nH]1	–	–	–	–	–	–	–
CN(Cc1ccccc1)C(=O)c1nc2ccccn2c1CNCCOc1cccnc1	–	–	41.1	–	–	–	–
Cc1ccc(NC(=O)Cn2nnc(C(=O)NCc3ccco3)c2N)cc1	–	–	–	–	–	·	·
N#Cc1c(/N=C/c2ccc(-c3ccc(C(=O)O)c(Cl)c3)o2)sc2c1CCCC2	–	–	45.3	–	?	39.8µM	?
CCCCN(CC)CCCNC(=S)Nc1ccc2nc(N3CCN(CC)CC3)cc(C)c2c1	–	41	60	–	–	?	–
CCC(=O)N1CCc2cc(S(=O)(=O)N3CCCCCC3)ccc21	–	30.7	36.8	–	–	–	–
C=CCn1c(SCC(C)=O)nc2scc(-c3ccc(C)o3)c2c1=O	–	–	–	–	–	·	·
Cc1ccc(NS(=O)(=O)c2ccc3[nH]c4c(c3c2)CCCC4)cc1N(C)C	·	·	–	·	·	·	·
CCOc1ccccc1N1CCN(Cc2cccc(OC)c2OC)CC1	–	87.4	–	–	–	–	–
O=C(CN1CCN(c2ccccn2)CC1)Nc1ccc(OCc2ccccc2)cc1	–	57.3	–	?	41.0	–	?
O=C(c1ccccc1)N1N=C(C(F)(F)F)CC1(O)c1ccc(F)cc1 (stereo not given)	–	–	–	–	–	–	–
N=C(N)SCc1nc2ccccn2c1Br	–	–	–	–	–	·	·
Oc1ccc(Br)cc1C=Nc1ccc2c3c(cccc13)CC2	–	–	–	–	–	–	–
CCN(C#N)c1nc(NC(C)C)nc(NC(C)(C)C)n1	–	–	40	–	–	–	–
OC(COc1ccc(Cl)cc1)CN1CCN(c2ccccc2)CC1 (stereo not given)	–	71.4	–	–	–	?	–
Cc1cc(C(C)(C)C)c(O)c(C)c1CC1=NCCN1	–	63.5	72.3	–	–	–	–
Cc1cccc(OCC(=O)Nc2ccc3c(c2)nc(CCN2CCN(c4ccccn4)CC2)n3C)c1	–	30.8	–	–	–	28.2µM	?
CCOc1ccc(N/C(N)=N/c2nc(C)cc(C)n2)cc1	·	·	·	–	–	–	?
CCOC(=O)N1CCN(C/C(C)=C/c2ccccc2)CC1	–	63	63	–	?	–	?
Cc1coc(C)c1C(=O)Nc1ccc2ccccc2c1	–	–	–	–	–	–	–
CCOC(=O)Cc1csc(NC(=O)c2csc(C)c2)n1	–	–	61	–	–	–	–
COc1cc(C2CC(=O)Oc3c(C(CCN4CCN(c5ccccc5)CC4)c4ccc(N(C)C)cc4)c(OC)cc(OC)c32)cc(OC)c1OC (stereo not given)	–	–	–	–	–	·	·
